# About 18,000 (5.8%) of roughly 310,000 compounds were called active. Roughly 22% stayed inconclusive and do not appear here. Many of the other results were omitted from the sample, so actives are more common in it than they were. A number with no mark means an inactive call. Calls come from the whole dose curve; as a rule, active = well fitted inhibition curve with a large enough effect; inconclusive = small, poorly fitted or top-dose-only effect, or another doubt; inactive = no such curve, though single readings can be large or run the other way.
# Assay: Primary qHTS for delayed death inhibitors of the malarial parasite plastid, 48 hour incubation
# Settings: P. falciparum luciferase growth in erythrocytes; series mostly up to 28.7 µM; activity change, negative = inhibition: at the top concentration
# Procedure, shortened: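 Growth was read as firefly luciferase luminescence after a 48 h, 37 C, 5% CO2 exposure of compounds to reporter-bearing P. falciparum cultures (0.1% parasitemia, 2% hematocrit final) in Albumax-supplemented RPMI 1640.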
# % is set by controls: 0 for no effect and ±100 for the full control effect; potency is the fitted concentration of half-maximal effect.
Compound,"activity change, negative = inhibition",Potency
CCCCNC(=O)c1c[nH]c2ccc(S(=O)(=O)Nc3ccc(OCC)cc3)cc2c1=O,-11.5%,–
O=C(Nc1ccccc1N1CCN(C(=O)c2ccccc2)CC1)c1ccco1,-14%,–
Cc1cc2c(=O)n(CC(=O)NCC(=O)Nc3ccc(C(C)C)cc3)cnc2s1,19.7%,–
O=C(CN(C(=O)CNC(=O)c1cccs1)c1cccc(F)c1)NC1CCCCC1,-4.17%,–
O=C(Cn1c(-c2ccc(Cl)cc2)noc1=O)N1CCN(c2ccccc2F)CC1,–,11.7 µM (active)
COCCCn1c(SCC(=O)NC2CCCC2)nnc1-c1ccccc1,0.923%,–
CCOC(=O)N1CCN(C(=O)C(C)NC(=O)c2ccco2)CC1 (configuration not stated),0.0593%,–
O=C(Nc1ccccc1N1CCCC1)c1ccc2ccccc2c1,10%,–
CCOc1ccc(-c2nnc(-c3ccco3)o2)cc1,-31.2%,–
COc1ccc(C)cc1NC(=O)c1cc(-c2ccccc2)nc2c1cnn2C(C)C,–,4.65 µM (active)
O=C(Nc1ccccc1)c1ccco1,60.9%,–
CCn1nc(C)c(CNC(=O)C2CCC(=O)N(Cc3cccc(F)c3)C2)c1C (configuration not stated),30.1%,–
O=C(NCCCN1CCCCC1)C1CC(=O)N(CCc2ccccc2)C1 (configuration not stated),28%,–
CN(CC(=O)NCc1ccncc1)S(=O)(=O)c1ccc(Br)cc1,5.28%,–
CCOC(=O)c1ccc(NC(=S)N2CCN(c3ccccn3)CC2)cc1,15%,–
CCN1C(=O)c2cccc3c(S(=O)(=O)Nc4ccccc4O)ccc1c23,-15.4%,–
COc1ccc(CCNC2=C(Cl)C(=O)N(Cc3ccccc3)C2=O)cc1OC,–,11.7 µM (active)
OC(c1ccc(Cl)cc1)C(CN1CCOCC1)c1ccccc1 (configuration not stated),–,2.33 µM (active)
COc1cccc(CNC(=O)c2cccnc2Sc2ccc(Cl)cc2)c1,-4.1%,–
COC(=O)c1ccc(NC(=O)CSc2nncn2-c2cccnc2)cc1,50.5%,–
O=C(Cc1ccccc1F)NC1CCSc2ccccc21 (configuration not stated),73.8%,–
CCC1=Nc2cc(C(=O)NCCN3CCCC3)ccc2Sc2ccc(C)cc21,–,10.4 µM (active)
CS(=O)(=O)N1CCN=C1SCc1ccc(F)cc1,-13.1%,–
COCCn1c(SCc2nc3cc(OC)c(OC)cc3c(=O)[nH]2)nnc1-c1ccncc1,1.35%,–
COc1cc2c(C(=O)O)c(C)n(C)c2c2ccccc12,15.4% [at 0.00184 µM],–
CC(C)c1ccc(NC(=O)Cn2ncc3ccccc32)cc1,87.8%,–

Compound,"activity change, negative = inhibition",Potency
COC(=O)CNC(=O)c1cc(-c2ccncc2)nc2ccccc12,-41%,–
Cc1ccc(S(=O)(=O)N2CCC(C)CC2)cc1C(=O)NCc1ccccn1,7.37%,–
C=CCSc1nc2c(c(=O)[nH]c(=O)n2C)n1Cc1ccccc1,29.2%,–
CC(CN1CCC(n2nccc2NC(=O)C2CCCC2)CC1)c1ccccc1 (configuration not stated),33.6%,–
Cc1ccc(S(=O)(=O)Oc2ccc(/C=N/NC(=O)c3ccncc3)cc2)cc1,-9.78%,–
CCCCCCCCn1c2c(c(=N)c3c1CCC3)CCCC2,–,0.262 µM (active)
CN(C)CCOc1ccc(Cl)cc1C(C)(C)C,-12.2%,–
CN(C(=O)c1ccccc1)c1nccnc1C#N,-8.71%,–
Cc1cccc(OCC(=O)NCCCNC(=O)c2ccccn2)c1,-12%,–
COCCOC(=O)C1=C(C)NC(=O)NC1c1ccc(Cl)cc1 (configuration not stated),3.9%,–
CC(OC(=O)c1ccc(-n2cnnn2)cc1)C(=O)NCc1ccccc1 (configuration not stated),-13.8%,–
CN(CC(=O)Nc1cccc(F)c1)C(=O)CC1CCCC1,-5.39%,–
O=S(=O)(c1cccc(-c2nnc(SC(F)F)n2-c2ccccc2)c1)N1CCCCC1,–,11.7 µM (active)
CCOC(=O)Cc1csc(NC(=O)CSc2ccc(Br)cc2)n1,–,10.4 µM (active)
Cc1ccc(NC(=O)Cc2nc(COC(=O)C(C)NS(=O)(=O)c3ccc(C)cc3)cs2)cc1 (configuration not stated),-17.5%,–
CCCOc1ccc(C(=O)C(CCC(CNCC)C(=O)c2ccc(OCCC)cc2)CNCC)cc1 (configuration not stated),–,1.85 µM (active)
CCn1cc(/C=C(\NC(=O)c2ccc(C)cc2)C(=O)NCCN2CCOCC2)c2ccccc21,-11.1%,–
CC(C)c1c(C(=O)N/N=C/c2ccc(-c3ccccc3)cc2)nnn1-c1nonc1N,13.7%,–
CC(C)n1c(SCC(=O)Nc2ccccc2N2CCCCC2)nc2c1c(=O)n(C)c(=O)n2C,-8.49%,–
O=C(Nc1ccc(F)cc1)C1CCCN(S(=O)(=O)c2ccc(-n3cnnn3)cc2)C1 (configuration not stated),1.34%,–
O=C(CN(C(=O)c1csnn1)c1cccc(Cl)c1)NC1CCCC1,3.32%,–
CCn1c2ccccc2c2cc(NC(=O)C/C(C)=N/NC(=O)c3ccccc3N)ccc21,–,11.7 µM (active)
Cc1cccc(NC(=S)NC(=O)c2ccc(Br)o2)c1,29.3%,–
COc1cc(CC(=O)Nc2nc(-c3ccc(F)c(F)c3)cs2)cc(OC)c1OC,-25.2%,–
COc1ccc(OC)c(NC(=O)c2ccc3c(c2)CCN3S(C)(=O)=O)c1,-15.2%,–
COc1ccc(O)c(C(=O)c2cnc3c(c2)c(-c2ccc(F)cc2)c(C#N)c(=O)n3C)c1,–,1.65 µM (active)

# From PubChem BioAssay AID504832 (National Center for Advancing Translational Sciences (NCATS), 2011)
